Compounds without any hit were thinned out: in the full panel of roughly 83,000, 20% have a hit.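 A percent growth of 40 corresponds to 60% growth inhibition; 0 means no net growth; -100 means all cells died. Active threshold: below 10.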 Values without a mark were called inactive. Active and inactive are the calls of the source.
Each molecule was assayed on MDA-MB-468 breast (assay: NCI-60 one-dose screen, 48 h (100 = growth as untreated, 0 = no growth, -100 = all killed)). Conditions: 10 µM unless noted.
Work on `COc1ccccc1NC(=O)n1c(=O)cc(C)c2ccc(O)cc21` yielded a growth of 96.3%. `CNc1ccc2c(c1)c1ccccc1n2C` gave a growth of 102%. With `C=C(C)[C@@H]1CC[C@]2(C)[C@H](CC=C3[C@@H]4[C@H](C)[C@@H](C)CC[C@]4(CO)CC[C@]32C)[C@@]1(C)CCCN` the growth was -54.7% (active). In the case of `CN1CCc2c(sc3nc4n(-c5ccc(Cl)cc5)c(=O)[nH]n4c(=O)c23)C1`, the growth is reported as 114%. `N#Cc1ccc(OCc2nc(N)nc(N)c2-c2ccc(Cl)c(Cl)c2)cc1` was tested, and the growth was 35.4%. For `O=C(COc1ccc(/C=C2\C(=O)Nc3ccc(F)cc32)cc1)Nc1ccccc1`, the growth was 98.5%. `CC1=C(N2CCOCC2)C(N2CCOCC2)=C(C)C(=O)C1=O` showed a growth of 97.1%. For `O=c1c2ccccc2oc2ccc(OCCCCCCN3CCCCCC3)cc12`, the growth was 20.2%. For `Cc1cc(Nc2nc(N3CCNCC3)nc3ccccc23)n[nH]1`, the growth was 76.6%. `COc1ccc(OC)c2c1CCC1(C2)NC(=O)NC1=O` (stereo not given) was tested, and the growth was 106%. In the case of `COc1cc(/C=N/n2cnc3oc(-c4ccccc4)cc3c2=N)cc(CN2CCCC2)c1O`, the growth is reported as 82%. `Cn1cnc([N+](=O)[O-])c1/C=C1\Oc2ccc(Cl)cc2C1=O` showed a growth of 79.8%. In the case of `O=S(=O)(NCCCNc1nccc(-c2c(-c3ccccc3)nc3occn23)n1)c1ccc(Cl)cc1`, the growth is reported as 67.1%. With `CC(=O)OCC(OC(C)=O)C(OC(C)=O)C(OC(C)=O)C(OC(C)=O)C(/C=N/Nc1ccccc1)=N/Nc1ccccc1` (stereo not given) the growth was 46.4%. `O=C(OCc1ncc(-c2ccc(C(F)(F)F)cc2)c(NC2CCCCCC2)n1)c1c(F)c(F)c(F)c(F)c1F` was tested, and the growth was 16.9%. `CC(=O)Oc1ccccc1C(=O)Nc1cc(C(C)C)ccc1C` was tested, and the growth was -5.42% (active). In the case of `COC(=O)[C@]1(C)CC[C@]2(C)CC[C@]3(C)C(=CC(=O)[C@@H]4[C@@]5(C)CCC(=O)NC(C)(C)[C@@H]5CC[C@]43C)[C@@H]2C1`, the growth is reported as -49.5% [100 µM] (active). `COc1cc(/C=C/C(=O)c2cccc(-n3cc(-c4cc(OC)c(OC)c(OC)c4)[nH]c3=O)c2)cc(OC)c1OC` gave a growth of 27.7%. In the case of `CC(=O)Nc1nccs1`, the growth is reported as 107%. `COC(=O)c1c2c(c[n+]([O-])c1C)C(=O)C=CC2=O` was tested, and the growth was -17.2% (active). Work on `CC(=O)n1nc(C(=O)OC(C)(C)c2ccccc2)c2ccccc21` yielded a growth of 93.3%. In the case of `Cc1c(N(C)CS(=O)(=O)O)c(=O)n(-c2ccccc2)n1C`, the growth is reported as 106%. `O=C1CN(CCN2CC(=O)NC(=O)C2)CC(=O)N1` showed a growth of 94.8%. `NC(=N\N=C/c1ccccc1[N+](=O)[O-])/C(N)=N\N=C/c1ccccc1[N+](=O)[O-]` showed a growth of 101%. `Nc1ccccc1NC(=O)c1ccc(CN2CCC/C(=C\c3ccccn3)C2=O)cc1` was tested, and the growth was -6.37% (active).

Reference: PubChem BioAssay (NCI)
